Screens (PubChem)
NIH3T3 tox: Cytotoxic Profiling in NIH 3T3 Cell Line of Diverse Libraries Using Quantitative High-Throughput Screening; Potency, µM (series often up to 96.7 µM), for the others: at the highest dose activity change, negative = cytotoxicity, actives largely listed as inhibitors; AID 1345082, 2018; NIH 3T3 viability, CellTiter-Glo ATP luminescence, 48-72 h; 94,000 tested, 4.3% active; also: % is scaled to controls: 0 for no effect and ±100 for the full control effect; nearly all actives have a fitted effect of over 55% in size
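Cytotoxicity is measured as loss of cellular ATP: NIH 3T3 cells (400/well) are exposed to compound for 48 or 72 hr at 37 °C, then CellTiter-Glo luminescence is imaged after 10 min at room temperature.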
HEK cytotox: Cytotoxic Profiling in HEK 293 Cell Line of Diverse Libraries Using Quantitative High-Throughput Screening. HEK 293 viability, ATP luminescence (CellTiter-Glo), 48-72 h. 94,000 tested, 6.6% active. AID 1345083, 2018. Potency, µM (doses to about 115 µM), without a hit: top-dose activity change, negative = cytotoxicity, usual class: inhibitors; also: % is scaled to controls: 0 for no effect and ±100 for the full control effect; nearly all actives have a fitted effect of over 60% in size
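HEK 293 seeded at 250 cells/well receive compound via pintool. After 48 or 72 hr at 37 degree Celsius, 5% CO2 and 95% humidity, CellTiter-Glo is dispensed and luminescence read following 10 min at room temperature.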
GPT2 inhibitor: Primary qHTS assay for inhibitors of Glutamate pyruvate transaminase 2 (GPT2); Alanine aminotransferase 2 (Homo sapiens), Q8TD30; 100,000 tested, 0.25% active; Potency, µM (doses to about 57.7 µM), for the others: top-dose activity change, negative = inhibition, hits mostly inhibitors; Recombinant GPT2, coupled pyruvate oxidase/HRP Amplex Red fluorescence; also: % is scaled to controls: 0 for no effect and ±100 for the full control effect; nearly all actives have a fitted effect of over 60% in size
Target sequence (Q8TD30 whole entry, looked up): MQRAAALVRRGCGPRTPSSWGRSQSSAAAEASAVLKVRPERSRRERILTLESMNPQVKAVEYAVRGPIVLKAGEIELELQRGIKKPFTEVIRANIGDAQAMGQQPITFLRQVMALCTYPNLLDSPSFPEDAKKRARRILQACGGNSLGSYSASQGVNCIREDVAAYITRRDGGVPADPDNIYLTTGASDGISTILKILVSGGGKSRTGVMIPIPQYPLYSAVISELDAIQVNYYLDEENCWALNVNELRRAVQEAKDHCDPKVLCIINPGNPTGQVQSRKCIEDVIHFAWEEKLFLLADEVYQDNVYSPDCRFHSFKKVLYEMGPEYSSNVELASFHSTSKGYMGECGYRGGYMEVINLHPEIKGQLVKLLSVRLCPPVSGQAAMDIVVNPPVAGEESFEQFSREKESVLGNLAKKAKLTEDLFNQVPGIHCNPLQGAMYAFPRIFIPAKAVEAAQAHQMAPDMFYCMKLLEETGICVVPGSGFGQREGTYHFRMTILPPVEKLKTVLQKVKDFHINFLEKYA
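GPT2 10ng/uL, a-KG 250uM, L-Ala 2mM, HEPES pH7.5 + 0.0001% Tween; 30 min RT. Then Amplex mix (PO/HRP/ThPP), 30 min RT dark, fluorescence. AOA 50uM used as positive control.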
NPR1 antag: Natriuretic polypeptide receptor (hNpr1) antagonism - Primary qHTS | Atrial natriuretic peptide receptor 1 (Homo sapiens), P16066 | HEK293 hNpr1 GloSensor cGMP, ANP-stimulated luminescence | Potency, µM (doses to about 46.3 µM), for inactives: at the highest dose activity change, negative = inhibition, usual class: inhibitors | 76,000 tested, 1.6% active; calls by dose curve; also: % is scaled to controls: 0 for no effect and ±100 for the full control effect; nearly all actives have a fitted effect of over 60% in size
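HEK293 cells stably expressing human Npr1 and cGMP GloSensor pGS-40F, loaded 2 h with 2% GloSensor reagent, given compound 30 min at room temperature. Luminescence read before and 20 min after 0.1 nM hNppA.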
FLuc inh-1: Firefly luciferase inhibition profiling of diverse chemical library using quantitative high-throughput screening; purified P. pyralis luciferase, luminescence, biochemical; Potency, µM (series often up to 115 µM), usual class: inhibitors; 76,000 tested, 2.5% active; AID 1347043, 2019; also: % is scaled to controls: 0 for no effect and ±100 for the full control effect; nearly all actives have a fitted effect of over 65% in size
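Purified P. pyralis luciferase (10nM final) in 50mM Tris acetate pH 7.5, 10mM Mg acetate, 0.01% Tween-20, 0.05% BSA with 10uM D-luciferin and 10uM ATP. Compounds titrated qHTS. Luminescence imaged on CCD.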
FLuc SDR no ATP: Firefly luciferase (FLuc-C-HiBiT) SDR gain of signal screen - without ATP; shares compounds with FLuc inh-1; Purified FLuc-C-HiBiT, Nano-Glo HiBiT luminescence, no ATP; Potency, µM (highest dose often 32.7 µM), for the others: top-dose activation (signal gain), actives largely listed as activators; 1,300 tested, 7.8% active; also: nearly all actives have a fitted effect of over 55% in size
FLuc SDR ATP: Firefly luciferase (FLuc-C-HiBiT) SDR gain of signal screen - plus ATP | shares compounds with FLuc inh-1 | purified FLuc-C-HiBiT + ATP, HiBiT complementation luminescence | Potency, µM (doses to about 32.7 µM), for the others: top-dose activation (gain of signal), hits mostly activators | 1,300 tested, 8.7% active;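 also: signal reports ligand binding via conformational change of the enzyme rather than luciferase catalysis; % of control where 0% means no effect; nearly all actives have a fitted effect of over 55% in size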
FLuc inh-2: Firefly luciferase (FLuc-C-HiBiT) enzymatic inhibition screen - Functional assay; 1,300 tested, 42% active; purified FLuc-C-HiBiT enzyme, luciferin luminescence; Potency, µM (top dose mostly 32.7 µM), for inactives: at the highest dose activity change, negative = inhibition, hits mostly inhibitors; shares compounds with FLuc inh-1; also: % is scaled to controls: 0 for no effect and ±100 for the full control effect; nearly all actives have a fitted effect of over 70% in size
* hit, by the source's call; [ ] = another dose, or the depositor's remark. Hits are enriched below; roughly 10% of the tested compounds scored in any of these assays. Unless noted, calls follow the shape of the dose curve; as a rule, active = well fitted curve in the direction sought with a large enough effect; inconclusive = small, poorly fitted or top-dose-only effect, or another doubt; inactive = no such curve, though single readings can be large; an effect the other way counts as inactive or inconclusive. Potency is read from the fitted curve at half-maximal effect.

What do the screens show for `COC(=O)CCNC(=O)C1c2ccccc2C(=O)N(C2CCCC2)C12CCCCC2` (centres undefined)?
NIH3T3 tox: inconclusive; HEK cytotox: inconclusive; GPT2 inhibitor: inactive; NPR1 antag: -1%; FLuc inh-1: inactive

Results for Cn1cccc1CN1CCC2(CC1)NC(=O)c1ccccc1O2 ?
NIH3T3 tox: inconclusive; HEK cytotox: inconclusive; GPT2 inhibitor: inconclusive; NPR1 antag: 12%[70.6 µM]; FLuc inh-1: inactive

What do the screens show for `COc1ccc(CCN2C(=O)O[C@@H]3CN(C(=O)C4CCC4)C[C@@H]32)cc1`?
NIH3T3 tox: 1%; HEK cytotox: inactive; GPT2 inhibitor: 4%; NPR1 antag: 6%; FLuc inh-1: inactive

What do the screens show for `CC[C@H]1CN(C(=O)N2CCOCC2)CC[C@H]1CC(=O)NCc1ccccc1OC`?
NIH3T3 tox: -12%[138 µM]; HEK cytotox: -2%[172 µM]; GPT2 inhibitor: -1%[88.5 µM]; NPR1 antag: 5%[70.6 µM]; FLuc inh-1: inactive

What do the screens show for `C[C@H](C(=O)NCCN1CCOCC1)C1CC[C@@]2(C)Cc3sc(-c4ccccc4)nc3[C@@H](C)[C@@H]2[C@H]1O` (some centres undefined)?
NIH3T3 tox: inconclusive; HEK cytotox: inconclusive; GPT2 inhibitor: 2%; NPR1 antag: inconclusive; FLuc inh-1: 11µM*; FLuc SDR no ATP: 2.2µM*; FLuc SDR ATP: inconclusive; FLuc inh-2: 0.99µM*

Results for CCC(C(=O)NCCn1ccn2nc(-c3ccc(OC)cc3)cc2c1=O)c1ccccc1 (centres undefined) ?
NIH3T3 tox: inconclusive; HEK cytotox: inconclusive; GPT2 inhibitor: -2%; NPR1 antag: -17%; FLuc inh-1: 8.9µM*; FLuc SDR no ATP: 25%; FLuc SDR ATP: 14%; FLuc inh-2: inconclusive

What do the screens show for `O=C(NCCc1ccncc1)c1cccnc1OC1CCNCC1`?
NIH3T3 tox: inactive; HEK cytotox: -3%; GPT2 inhibitor: inactive; NPR1 antag: -8%; FLuc inh-1: inactive

How did Cc1ccc(S(=O)(=O)N2CCCC(Cn3c(C)nc4cccnc43)C2)cc1 (centres undefined) do in these assays?
NIH3T3 tox: inconclusive; HEK cytotox: inconclusive; GPT2 inhibitor: 1%; NPR1 antag: -19%; FLuc inh-1: inactive

Results for COCC(C)Nc1ncnc2c1cnn2-c1cccc(Cl)c1 (centres undefined) ?
FLuc SDR no ATP: 23%; FLuc SDR ATP: 16%; FLuc inh-2: inconclusive

What do the screens show for `O=C1NCCCc2[nH]c(-c3cc(-c4cccc(F)c4)no3)nc21`?
NIH3T3 tox: -29%; HEK cytotox: -34%; GPT2 inhibitor: inactive; NPR1 antag: -29%; FLuc inh-1: 2.8µM*; FLuc SDR no ATP: inconclusive; FLuc SDR ATP: inconclusive; FLuc inh-2: 7µM*

What do the screens show for `O=C(CCc1conc1-c1cccc(F)c1)NCc1ccc(Cl)cc1`?
NIH3T3 tox: -26%; HEK cytotox: inconclusive; GPT2 inhibitor: inactive; NPR1 antag: -8%; FLuc inh-1: inactive

Results for CCC(=O)Nc1ccc2nnc(-c3ccc(C(=O)Nc4ccc5c(c4)OCCO5)cc3)n2c1 ?
NIH3T3 tox: inactive; HEK cytotox: inconclusive; GPT2 inhibitor: -2%; NPR1 antag: -18%; FLuc inh-1: 14µM*; FLuc SDR no ATP: 21%; FLuc SDR ATP: inconclusive; FLuc inh-2: inconclusive

Results for CN1CCCCC(CC(=O)Nc2ccc(OC(F)(F)F)cc2)C1=O (centres undefined) ?
NIH3T3 tox: 1%; HEK cytotox: -17%; GPT2 inhibitor: inactive; NPR1 antag: -1%; FLuc inh-1: inactive

What do the screens show for `CNC(C)c1ccc(OC(F)(F)F)cc1` (centres undefined)?
NIH3T3 tox: inactive; HEK cytotox: inactive; GPT2 inhibitor: inactive

What do the screens show for `C[S+](=O)([O-])NC1CCN(Cc2cccc(-c3cccs3)c2)CC1`?
NIH3T3 tox: inconclusive; HEK cytotox: inconclusive; GPT2 inhibitor: 4%

How did COc1ccc(Nc2ccnc(N3CCC(C(=O)N4CCCCC4)CC3)n2)cc1 do in these assays?
NIH3T3 tox: inconclusive; HEK cytotox: inconclusive; GPT2 inhibitor: 2%

How did Cn1cc(-c2cccc(COc3ccc4c(cnn4CC[S+](C)(=O)[O-])c3)c2)cn1 do in these assays?
NIH3T3 tox: inconclusive; HEK cytotox: inconclusive; GPT2 inhibitor: 4%[88.5 µM]; NPR1 antag: inconclusive; FLuc inh-1: 5.6µM*; FLuc SDR no ATP: 25%[49.3 µM]; FLuc SDR ATP: inconclusive; FLuc inh-2: inconclusive

How did Cc1cccn2c(=O)c(C(=O)NCCc3ccccc3)cnc12 do in these assays?
FLuc SDR no ATP: inconclusive; FLuc SDR ATP: inconclusive; FLuc inh-2: 7µM*

Results for CNC(=O)c1cc(C2CC2)nc2c1c(C1CCN(C(=O)c3cccnc3)C1)nn2C (centres undefined) ?
NIH3T3 tox: -19%; HEK cytotox: -2%

How did CCOc1ccc(CC(=O)N2CCCN(S(C)(=O)=O)c3ccccc32)cc1OCC do in these assays?
NIH3T3 tox: -13%; HEK cytotox: -13%; GPT2 inhibitor: -7%; NPR1 antag: 7%; FLuc inh-1: inactive

What do the screens show for `O=C(NCc1ccccc1)C1COC2(CCN(C(=O)c3cccs3)CC2)N1C(=O)c1ccco1` (centres undefined)?
NIH3T3 tox: -8%; HEK cytotox: -4%; GPT2 inhibitor: inactive; NPR1 antag: 0%; FLuc inh-1: inactive
